Screening data: PubChem BioAssay, National Center for Advancing Translational Sciences (NCATS)
HT1080NT lethal: kills 2HG-producing HT-1080-NT fibrosarcoma cells; HT-1080-NT fibrosarcoma viability, CellTiter-Glo ATP luminescence, 48 h; Potency, µM (highest dose often 46.1 µM), inactives show at the top dose activity, negative = less viability, usual class: cytotoxic; actives 1.6% (n = 360,000);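 note: NT is the 2HG producing partner of a matched IDH1 knockdown line; potency is the fitted concentration of half-maximal effect; 0% = DMSO-treated cells and -100% = media-only wells without cells; nearly all actives have a fitted effect of over 55% in size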
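Read-out is CellTiter-Glo luminescence after 10 minutes at room temperature, following 48 hours' compound treatment of HT-1080-NT cells (750 cells/well, RPMI, 5% FBS, 37 degrees C).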
HT1080 IDH1KD tx: HT-1080 IDH1 knockdown cell toxicity (counter line); HT-1080 IDH1 knockdown viability, ATP luminescence, 48 h; Potency, µM (top dose mostly 46.1 µM), inactives show at the highest dose activity, negative = toxicity, hits mostly cytotoxic; actives 2% (n = 360,000);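 note: potency is the fitted concentration of half-maximal effect; 0% = DMSO wells and -100% = cell-free medium wells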
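Cytotoxicity counter-line: IDH1KD HT-1080, 48 h, CellTiter-Glo. Curves classed by r2, magnitude and activity.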
IL-1B inflam inh: inhibitors of inflammasome signaling (IL-1 beta secretion); THP-1 LPS/ATP IL-1B secretion, AlphaLISA, 16 h; hits give low values; activity change, % at 57.5 µM; actives 4.7% (n = 360,000); AID 743279; in the data active = activity change below about -50%; inconclusive = mostly about -30% to -49%
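THP-1 cells pretreated 1 hr with compounds (up to 57.5 uM final), then stimulated with LPS (250 ng/mL final) plus ATP (1.25 mM final); secreted IL-1B measured by AlphaLISA after 16 hr, decreased signal indicating inhibition.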
12-LOX inh: blocks human arachidonate 12S-lipoxygenase; purified 12hLO, xylenol orange hydroperoxide absorbance; P18054; Potency, µM (top dose mostly 108 µM), inactives show at the highest dose activity change, negative = inhibition, actives largely listed as inhibitors; actives 1.1% (n = 580,000); note: potency is the fitted concentration of half-maximal effect
Target sequence (P18054 whole entry, looked up): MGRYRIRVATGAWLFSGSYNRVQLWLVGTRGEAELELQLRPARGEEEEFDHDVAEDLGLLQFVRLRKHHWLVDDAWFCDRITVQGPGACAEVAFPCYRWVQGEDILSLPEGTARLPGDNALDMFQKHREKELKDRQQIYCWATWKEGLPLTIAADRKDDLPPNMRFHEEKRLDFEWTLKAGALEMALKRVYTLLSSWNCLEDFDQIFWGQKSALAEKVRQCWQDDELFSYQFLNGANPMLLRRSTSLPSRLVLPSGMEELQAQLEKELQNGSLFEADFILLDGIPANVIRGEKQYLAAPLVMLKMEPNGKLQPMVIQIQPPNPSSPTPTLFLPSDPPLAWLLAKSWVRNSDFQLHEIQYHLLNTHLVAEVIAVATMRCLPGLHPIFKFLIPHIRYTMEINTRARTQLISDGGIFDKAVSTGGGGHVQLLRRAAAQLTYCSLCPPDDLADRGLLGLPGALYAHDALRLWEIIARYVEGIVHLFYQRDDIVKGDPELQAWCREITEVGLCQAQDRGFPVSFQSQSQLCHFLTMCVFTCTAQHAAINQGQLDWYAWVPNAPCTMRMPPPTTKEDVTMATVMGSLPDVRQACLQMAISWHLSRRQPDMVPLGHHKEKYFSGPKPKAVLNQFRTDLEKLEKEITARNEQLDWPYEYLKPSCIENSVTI
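Purified human 12hLO at 150 nM in 25 mM Hepes, 0.01% Triton X-100, pH 7.0, preincubated 15 min at room temperature with compound. Reaction started with 40 uM arachidonic acid, 30 min at room temperature. Hydroperoxide measured by Fe-xylenol orange, 573/405 nm absorbance ratio.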
TDP1 cell noCPT: qHTS for Inhibitors of human tyrosyl-DNA phosphodiesterase 1 (TDP1): qHTS in cells in absence of CPT; AID 686978, 2013; Potency, µM (highest dose often 46.2 µM), inactives show at the highest dose activity change, negative = growth inhibition, hits mostly inhibitors; DT40 Tdp1-/- hTDP1 cells, no CPT, ATP luminescence, 48 h; actives 15% (n = 420,000); note: potency is the fitted concentration of half-maximal effect; nearly all actives have a fitted effect of over 55% in size
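Stably hTDP1-transfected Tdp1-null chicken DT40 cells were treated with library compounds minus camptothecin and grown for at least 48 hr at 37 °C, after which cellular ATP was quantified by luminescence.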
TDP1 cell CPT: DT40-hTDP1 cell growth loss with CPT; actives 12% (n = 420,000); Potency, µM (series often up to 46.2 µM), without a hit: at the top dose activity change, negative = growth inhibition, hits mostly inhibitors; chicken DT40 Tdp1-/-;hTDP1 cells + 20 nM CPT, ATP luminescence, 48 h; note: potency is the fitted concentration of half-maximal effect; nearly all actives have a fitted effect of over 55% in size
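Chicken DT40 Tdp1-/- cells stably complemented with human TDP1 were seeded at 400 cells/well in medium containing 20 nM camptothecin, exposed to pin-transferred compounds, and grown at 37 °C for at least 48 hr. Viability was read as ATP luminescence.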
* = called active by the depositor; ? = inconclusive; / = no result given; [ ] = dose if it differs, or a comment. The entries come from a sample that favours hits as a whole. Unless noted, calls come from the whole dose curve; as a rule, active = well fitted curve in the direction sought with a large enough effect; inconclusive = small, poorly fitted or top-dose-only effect, or another doubt; inactive = no such curve, though single readings can be large; an effect the other way counts as inactive or inconclusive. Unless noted, % is set by controls: 0 for no effect and ±100 for the full control effect.

SMILES	HT1080NT lethal	HT1080 IDH1KD tx	IL-1B inflam inh	12-LOX inh	TDP1 cell noCPT	TDP1 cell CPT
O=C(Nc1ccccn1)C1CN(Cc2ccc[nH]2)CC12CCOCC2 (stereo not drawn)	/	/	/	116.7%	/	/
COc1ccc(NC(=O)c2sc3nc4c(c(-c5ccco5)c3c2N)CCCCC4)cc1	/	/	/	1.4%	/	/
Cc1ccc(Nc2cc(C)nc3c(-c4ccccc4)cnn23)cc1	/	/	/	45.2%	/	/
COc1ccc(-c2cc(-c3c(C)noc3C)c3cncn3c2)cn1	/	/	/	15.6%[176 µM]	/	/
CCN1CCN(c2ncc(C(=O)OC)c3ccccc23)CC1	/	/	/	-26.6%	/	/
Cc1ccc(/C=N/Nc2nc3ccccc3[nH]2)s1	1.5%	-6.6%	-107.8*	?	?	14.6µM*
CCCCCC(=O)Nc1cc(S(=O)(=O)N2CCOCC2)ccc1N1CCCCC1	-9.3%	0.5%	-21.0	-12.0%	20.6µM*	?
O=C(Nc1ccccc1)c1cc2ccc(O)cc2oc1=O	/	/	/	-24.8%	/	/
Cc1ccn2cc(-c3cc4cc(Cl)ccc4oc3=O)nc2c1	/	/	/	0.0%	/	/
COc1ccc(Cl)c(Cn2c(NCc3ccccn3)nc3c2c(=O)n(C)c(=O)n3C)c1	-18.1%	-10.7%	-2.7	146.7%	14.6µM*	?
CS(=O)(=O)N1CCN(C(=O)Nc2ccccc2)C[C@H]1C(=O)N[C@H](Cc1c[nH]c2ccccc12)C(N)=O	/	/	/	0.6%	/	/
COc1cc(NC(=O)c2sc(C)nc2C)c(OC)cc1NC(=O)c1ccccc1	-2.7%	10.4%	-16.2	0.0%	16.4µM*	?
CCOC(=O)c1c(NC(=O)C(C)N2CCN(S(=O)(=O)c3cccs3)CC2)sc2c1CCC(C)C2 (stereo not drawn)	10.1%	11.0%	2.1	-10.7%	5.8µM*	8.2µM*
O=C(CCN1C(=O)/C(=C/c2ccc(F)cc2)SC1=S)NC1C=CS(=O)(=O)C1 (stereo not drawn)	2.9%	-3.2%	?	-2.0%	13µM*	13µM*
COc1ccc(/C=C\c2onc(C)c2S(=O)(=O)N2CCC(C(=O)Nc3cccc(C)c3C)CC2)cc1	/	/	/	0.0%	-13.5%	?
CN1c2cccnc2CN(Cc2ccc(Cl)cc2)CC[C@H]1CO	/	/	/	23.5%[176 µM]	/	/
COc1cccc(NC(=S)NNC(=O)c2c([N+](=O)[O-])c(C)nn2C)c1	?	7.94µM*	-9.7	19.3%	?	?
CCOC(=O)c1c(NC(=O)COC(=O)c2ccc(O)cc2)sc(C(=O)N(C)C)c1C	-0.6%	-4.5%	-1.4	-0.6%	23.1µM*	?
CC1(C(=O)Nc2ccc3c(c2)OCO3)Cc2c(-c3cccc(C(F)(F)F)c3)ccnc2O1 (stereo not drawn)	?	11.6µM*	41.7	-17.9%	3.66µM*	4.11µM*
CC(C)c1ccc(OCC(=O)NCC(c2ccc(Cl)cc2)N2CCOCC2)cc1 (stereo not drawn)	/	/	/	3.8%	18.4µM*	?
O=[N+]([O-])c1c(Cl)cc(Cl)cc1Cl	/	/	/	-3.1%	/	/
COc1cccc(OCc2cc(C(=O)NCc3ccccn3)no2)c1	12.1%	18.0%	-4.6	11.5%	?	3.1%
COc1cc2c(cc1OC)C(C)=NCC2	0.0%	-0.4%	-13.2	-11.3%	-1.8%	16.4µM*
COc1ccccc1-c1cc(N2CCN(c3ccccn3)CC2)c2onc(C)c2n1	/	/	/	89.1µM*	/	/
Cc1cc(C)c2nc(N3C(=O)C(O)=C(C(=O)c4ccco4)C3c3ccco3)sc2c1 (stereo not drawn)	?	?	26.1	?	?	?
SMILES	HT1080NT lethal	HT1080 IDH1KD tx	IL-1B inflam inh	12-LOX inh	TDP1 cell noCPT	TDP1 cell CPT
CCCc1noc(-c2ccn3c(CNC(=O)c4ccc(C)cc4)nnc3c2)n1	/	/	/	-3.3%	/	/
O=S(=O)(NCCc1ncc2ccccn12)c1ccc(F)cc1	/	/	/	2.9%	/	/
COc1ccc(NC(=O)CSC2=Nc3ccccc3C3=NC(Cc4ccccc4)C(=O)N23)cc1 (stereo not drawn)	/	/	/	-20.9%	20.6µM*	?
Cc1ccc(C(C(=O)NC(C)(C)C)N(CCCN2CCOCC2)C(=O)c2ccc(-c3ccccc3)[nH]2)o1 (stereo not drawn)	13.0%	6.5%	49.4	17.0%	35.7%	5.8%
CC(=O)C12CCCCC1CC1[C@@H]3CC(C)C4=CC(=O)CC[C@]4(C)C3CC[C@@]12C (stereo partly drawn)	18.8%	?	11.0	-0.4%	14.6µM*	?
Cc1c(C(=O)Nc2ccc(F)c(Cl)c2)oc2ccc(S(=O)(=O)N(C)C3CCCCC3)cc12	/	/	/	-8.1%	14.6µM*	23.1µM*
CCC(=O)N1CCc2cc(Br)cc(S(=O)(=O)NCCc3cccc(C)c3)c21	/	/	/	-16.8%	23.1µM*	16.4µM*
CCN(CC(=O)NC(C)C)C(=O)c1ccc(S(=O)(=O)N(C)c2ccccc2OC)cc1	8.1%	-12.6%	10.9	0.0%	14.6µM*	?
O=C(O)CNS(=O)(=O)c1ccc2c(c1)Cc1cc(S(=O)(=O)NCC(=O)O)ccc1-2	2.0%	1.0%	12.5	8.91µM*	-0.3%	1.2%
CCN1CCN(CCCNC(=O)CCc2nc(-c3ccc(OC)cc3)no2)CC1	2.8%	6.9%	27.1	-6.5%	2.6%	-13.4%
CCCNC(=O)NC(=O)COC(=O)c1ccc(S(=O)(=O)N(C)c2ccccc2OC)cc1	-10.0%	-18.0%	27.1	4.7%	20.6µM*	29.1µM*
O=C(NC(=S)Nc1cccc2[nH]ncc12)c1ccccc1	?	?	9.7	-6.1%	-15.6%	-1.5%
CCOC(=O)N1CCc2c(sc(NCc3sccc3C)c2C(=O)Nc2cc(OC)ccc2OC)C1	/	/	/	-23.1%	-22.7%	-3.6%
CCCCNC(=O)C1CCN(c2nc3ccccc3nc2C(F)(F)F)CC1	/	/	/	-12.8%	?	16.4µM*
O=S(c1cc(Cl)cc(Cl)c1O)c1cc(Cl)cc(Cl)c1O	?	?	-67.5*	28.2µM*	?	-6.3%
COC(=O)N/N=C/c1ccc(-c2ccc(Cl)cc2Cl)o1	-0.5%	-9.6%	2.0	41.4%	-9.5%	3.2%
O=C(NC1CCCCC1)C(c1ccnc2ccccc12)N1CCOCC1 (stereo not drawn)	3.2%	3.5%	0.0	?	-15.7%	-27.4%
CCN(C(=O)CSc1nc2ccccc2n1Cc1cc(C)ccc1C)c1ccccc1	/	/	/	-17.3%	23.1µM*	16.4µM*
Cc1ccc(-c2n[nH]c(-c3ccc(C)c(C)c3)c2C)cc1C	/	/	/	-46.3%	/	/
CCC(=O)N1CCc2cc(Br)cc(S(=O)(=O)N3CCCC(C(=O)Nc4ccc(CC)cc4)C3)c21 (stereo not drawn)	/	/	/	-16.2%	?	-17.0%
